From PubChem BioAssay

How the values were obtained:
[1] = test system: Botulinum neurotoxin type F light chain protease (Clostridium botulinum); experiment: Botulinum neurotoxin type F light chain protease inhibition, multiplex microsphere flow cytometry, validation set (AID 588459); conditions: multiplex microsphere protease substrate cleavage assay, at 10 µM, hits give high values
[2] = molecular target: Botulinum neurotoxin type A (Clostridium botulinum) (UniProt P0DPI0); experiment: BoNT/A light chain protease inhibitors, biochemical, multiplex microsphere flow cytometry, validation set (AID 588460); conditions: at 10 µM, hits give high values
[3] = molecular target: Lethal factor (Bacillus anthracis) (UniProt P15917); experiment: Lethal factor protease inhibitors, Bacillus anthracis, multiplex microsphere cleavage assay, validation set (AID 588461); conditions: flow cytometry, at 10 µM, hits give high values

Measured: inhibition

Sequence of Botulinum neurotoxin type A (Clostridium botulinum) (P0DPI0 whole entry, looked up): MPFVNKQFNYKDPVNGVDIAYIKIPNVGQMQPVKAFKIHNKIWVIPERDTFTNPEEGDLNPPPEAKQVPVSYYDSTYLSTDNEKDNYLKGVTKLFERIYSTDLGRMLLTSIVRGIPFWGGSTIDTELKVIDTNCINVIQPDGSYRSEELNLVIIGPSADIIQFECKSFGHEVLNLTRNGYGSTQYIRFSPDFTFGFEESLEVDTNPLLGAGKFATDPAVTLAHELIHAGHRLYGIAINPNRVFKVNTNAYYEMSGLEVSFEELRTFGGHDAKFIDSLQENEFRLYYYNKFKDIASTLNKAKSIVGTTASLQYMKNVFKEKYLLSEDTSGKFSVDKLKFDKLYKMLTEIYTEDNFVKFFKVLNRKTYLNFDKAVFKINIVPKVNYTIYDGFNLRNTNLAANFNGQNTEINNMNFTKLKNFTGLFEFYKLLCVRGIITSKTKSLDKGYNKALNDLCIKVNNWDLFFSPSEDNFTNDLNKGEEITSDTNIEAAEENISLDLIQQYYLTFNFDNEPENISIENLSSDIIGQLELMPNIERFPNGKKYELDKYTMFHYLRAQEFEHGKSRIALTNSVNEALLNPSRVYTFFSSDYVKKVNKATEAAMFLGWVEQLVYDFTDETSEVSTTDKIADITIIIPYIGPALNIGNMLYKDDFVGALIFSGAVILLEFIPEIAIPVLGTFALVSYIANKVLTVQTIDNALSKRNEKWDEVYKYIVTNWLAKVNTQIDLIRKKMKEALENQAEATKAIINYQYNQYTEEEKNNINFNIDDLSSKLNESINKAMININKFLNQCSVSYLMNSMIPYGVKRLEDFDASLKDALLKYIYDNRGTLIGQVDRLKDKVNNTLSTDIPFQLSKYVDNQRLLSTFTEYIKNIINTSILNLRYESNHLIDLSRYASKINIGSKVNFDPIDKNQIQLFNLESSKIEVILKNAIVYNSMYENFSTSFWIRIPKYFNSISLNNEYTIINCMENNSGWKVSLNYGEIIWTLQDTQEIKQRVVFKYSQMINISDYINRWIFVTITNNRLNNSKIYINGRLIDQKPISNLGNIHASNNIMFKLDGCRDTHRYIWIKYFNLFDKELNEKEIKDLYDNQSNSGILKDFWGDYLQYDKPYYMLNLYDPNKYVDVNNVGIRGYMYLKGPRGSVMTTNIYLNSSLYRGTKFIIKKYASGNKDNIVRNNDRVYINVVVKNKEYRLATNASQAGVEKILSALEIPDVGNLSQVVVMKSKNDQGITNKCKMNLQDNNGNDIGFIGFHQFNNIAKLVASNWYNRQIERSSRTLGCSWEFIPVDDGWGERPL
Sequence of Lethal factor (Bacillus anthracis) (P15917 whole entry, looked up): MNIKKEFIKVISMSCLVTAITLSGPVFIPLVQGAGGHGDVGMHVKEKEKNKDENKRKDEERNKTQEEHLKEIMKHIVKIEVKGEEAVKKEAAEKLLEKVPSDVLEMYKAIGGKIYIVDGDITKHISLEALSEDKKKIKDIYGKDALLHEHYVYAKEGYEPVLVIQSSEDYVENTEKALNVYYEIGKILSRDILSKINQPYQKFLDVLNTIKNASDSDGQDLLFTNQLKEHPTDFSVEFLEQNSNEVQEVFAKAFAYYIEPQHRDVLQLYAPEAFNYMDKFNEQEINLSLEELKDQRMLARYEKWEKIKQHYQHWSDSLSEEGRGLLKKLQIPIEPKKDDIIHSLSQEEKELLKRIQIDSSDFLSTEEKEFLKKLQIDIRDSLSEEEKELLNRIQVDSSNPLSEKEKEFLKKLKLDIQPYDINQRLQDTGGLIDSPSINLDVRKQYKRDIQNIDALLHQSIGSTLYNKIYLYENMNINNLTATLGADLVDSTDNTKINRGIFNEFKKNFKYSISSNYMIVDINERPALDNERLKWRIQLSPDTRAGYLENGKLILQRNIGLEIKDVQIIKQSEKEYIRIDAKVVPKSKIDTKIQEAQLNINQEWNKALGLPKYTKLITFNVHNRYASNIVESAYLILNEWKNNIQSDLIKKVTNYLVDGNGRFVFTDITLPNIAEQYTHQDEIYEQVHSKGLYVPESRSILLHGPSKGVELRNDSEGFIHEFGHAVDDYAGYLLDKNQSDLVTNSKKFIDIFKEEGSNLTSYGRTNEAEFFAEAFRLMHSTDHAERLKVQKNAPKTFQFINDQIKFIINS

Cc1oc2c(O)c(O)ccc2c(=O)c1-c1ccccc1
inactive: [1] 1.6% | [2] 0.4% | [3] 2%

COc1ccc(C(=O)C2CCCCC2=O)cc1 (stereo not given)
inactive: [1] 1.5% | [2] 0.2% | [3] -1.2%

O=C(NCC1CCCCN1)c1cc(OCC(F)(F)F)ccc1OCC(F)(F)F (stereo not given)
inactive: [1] -0.8% | [2] -0.3% | [3] -2%

CCOc1ccc2nc(N/C(N)=N/S(C)(=O)=O)nc(C)c2c1
inactive: [1] 2.1% | [2] -0.1% | [3] 2.4%

C=C(C)C(=O)Nc1ccc(NC(C)C)cc1
inactive: [1] 0.4% | [2] -0.8% | [3] 5.7%

COc1ccc(OC(C)C(=O)Nc2ccccc2F)cc1 (stereo not given)
inactive: [1] 0.8% | [2] -0.2% | [3] 1.9%

C[C@H]([C@@H](N)C(=O)N[C@@H](C(=O)O)[C@@H]1O[C@H](n2ccc(=O)[nH]c2=O)[C@@H](O)[C@H]1O)[C@@H](O)c1ccc(O)cn1
inactive: [1] 0.3% | [2] -1% | [3] -3.6%

CCN(CC)C(=S)SSC(=S)N(CC)CC
inactive: [1] -3.2% | [2] -3.2% | [3] -10.6%

CC(C)CCC1(CCNC(C)c2cccs2)CCOC(C)(C)C1 (stereo not given)
inactive: [1] -3.5% | [2] -0.9% | [3] -5.3%

CSCC[C@H](NC(=O)NC1CCCC1)C(=O)O
inactive: [1] 0.9% | [2] 0.2% | [3] -0.2%

Nc1nc2c(ncn2COC(CO)CO)c(=O)[nH]1
inactive: [1] -0.4% | [2] -1.1% | [3] -4.8%

O=C(O)c1cc2cc(F)ccc2[nH]1
inactive: [1] 5% | [2] 2.4% | [3] 4%

NNC(=O)c1cc(O)c(O)c(O)c1
inactive: [1] -3.2% | [2] -1% | [3] -2.8%

CC1(C)CC(NCc2ccccc2)CCO1 (stereo not given)
inactive: [1] 9.4% | [2] 5.6% | [3] 1.1%

Cn1nc(-c2ccccn2)nc2c(=O)n(C)c(=O)nc1-2
inactive: [1] -0.9% | [2] 2.9% | [3] -13%

C[C@]12CC[C@@H]3c4ccc(O)cc4C(=O)C[C@H]3[C@@H]1CC[C@@H]2O
inactive: [1] 1.2% | [2] -1.3% | [3] -6.8%

N#Cc1cc2c([nH]c1=O)CCCC2
inactive: [1] -0.1% | [2] -0.6% | [3] 2.6%

COC1CCN(Cc2cn(Cc3ccccc3)nc2-c2cc3ccccc3o2)CC1
inactive: [1] 2% | [2] -0.8% | [3] -3.3%

Cc1cn([C@H]2C=C[C@@H](CO)O2)c(=O)[nH]c1=O
inactive: [1] -1.8% | [2] -2.2% | [3] -0.8%

C=CCc1ccccc1OCC(O)CNC(C)C (stereo not given)
inactive: [1] -1% | [2] 0.4% | [3] -6.5%

c1ccc2[nH]c(-c3cscn3)nc2c1
inactive: [1] 1.2% | [2] 0.1% | [3] -4%

CC(CCc1ccccc1)NC(=O)/C=C/c1ccccc1 (stereo not given)
inactive: [1] 4.2% | [2] 0.4% | [3] 1.8%

Nc1c(C(=O)c2ccccc2)oc2ccccc12
inactive: [1] 1.8% | [2] 1% | [3] -7.3%

CN(C)C(=O)Oc1ccc[n+](C)c1
inactive: [1] -1.5% | [2] -0.6% | [3] -0.5%

CC1(C)S[C@@H]2[C@H](NC(=O)Cc3ccccc3)C(=O)N2[C@H]1C(=O)O
inactive: [1] 4.2% | [2] 1.7% | [3] -0.8%

C[C@]12C=CC(=O)C=C1CCC1C3CC[C@](O)(C(=O)CO)[C@@]3(C)CC3OC312 (stereo not given in full)
inactive: [1] -1.8% | [2] -2.7% | [3] -7.3%

O=c1cc(-c2ccccc2)oc2cc(OCc3ccccc3)cc(O)c12
inactive: [1] -0.8% | [2] -0.6% | [3] -4.8%

COc1cc(/C=C/C(=O)CC(=O)/C=C/c2ccc(O)c(OC)c2)ccc1O
inactive: [1] 12.2% | [2] 9.5% | [3] -0.9%

O=C(Nc1cccc(Cl)c1)N1CCN2C(=O)c3ccccc3C12c1ccccc1 (stereo not given)
inactive: [1] -3.9% | [2] -0.1% | [3] -4.4%

C=CCOc1ccc(C(=O)CC)cc1OC
inactive: [1] 0.6% | [2] -0.5% | [3] -1.9%

Fc1ccc(C(c2ccc(F)cc2)N2CCN(C/C=C/c3ccccc3)CC2)cc1
inactive: [1] -5.9% | [2] -1.8% | [3] -5.7%

Cc1ccsc1C1NC(=O)c2ccccc2N1 (stereo not given)
inactive: [1] -6.7% | [2] -1.3% | [3] -5.3%

COc1ccc2c(c1)CC[C@@H]1[C@@H]2CC[C@]2(C)C(=O)CC[C@@H]12
inactive: [1] -4% | [2] -1.5% | [3] -5%

OC(CCN1CCCCC1)(c1ccccc1)c1ccccc1
inactive: [1] 0.9% | [2] 0.5% | [3] -0.2%

Nc1ncnc2c1ncn2C1OC(CO)C(O)C1O (stereo not given)
inactive: [1] 14.6% | [2] -0.2% | [3] 2%
